Shown are actives, neighbours in structure and some others; about 7.4% of the full set was active somewhere.
FLuc counter: qHTS profiling assay for firefly luciferase inhibitor/activator using purifed enzyme and Km concentrations of substrates (counterscreen for miR-21 project); hit rate 6.9% among 360,000; Luciferin 4-monooxygenase (Photinus pyralis), P08659; AID 588342, 2011; purified FLuc, Km substrates, luminescence inhibition; Potency, µM (titrated, usually from 57.5 µM), for inactives: at the top dose activity change, negative = inhibition, most hits filed as inhibitors;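 also: plate controls were vehicle for no effect and reference inhibitor for full effect; nearly all actives have a fitted effect of over 55% in size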
Target sequence (P08659 whole entry, looked up): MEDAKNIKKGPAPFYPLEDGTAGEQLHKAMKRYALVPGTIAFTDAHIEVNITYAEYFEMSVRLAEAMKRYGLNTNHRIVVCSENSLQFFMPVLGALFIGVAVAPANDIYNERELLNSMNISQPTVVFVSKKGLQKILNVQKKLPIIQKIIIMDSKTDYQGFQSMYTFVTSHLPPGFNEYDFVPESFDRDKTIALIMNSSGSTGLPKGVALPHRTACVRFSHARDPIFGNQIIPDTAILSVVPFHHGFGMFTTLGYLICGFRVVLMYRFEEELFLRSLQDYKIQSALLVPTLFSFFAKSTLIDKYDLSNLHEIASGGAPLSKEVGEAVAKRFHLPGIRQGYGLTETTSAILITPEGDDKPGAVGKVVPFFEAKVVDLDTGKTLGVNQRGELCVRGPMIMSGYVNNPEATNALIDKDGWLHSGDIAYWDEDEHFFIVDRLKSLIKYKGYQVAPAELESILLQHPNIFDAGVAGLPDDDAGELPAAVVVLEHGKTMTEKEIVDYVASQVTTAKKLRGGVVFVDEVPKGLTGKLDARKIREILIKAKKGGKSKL
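Purified P. pyralis luciferase, 10 nM final, with Km-level 10 uM D-luciferin and 10 uM ATP in 50 mM Tris acetate pH 7.5, 10 mM Mg acetate, 0.01% Tween-20, 0.05% BSA; 6-point qHTS titration about 60 µM downward; luminescence read.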
Rab9 prom act: qHTS Assay for Rab9 Promoter Activators. Huh7 Rab9 promoter-luciferase reporter, luminescence, 24 h. Potency, µM (highest dose often 9.22 µM), for the others: top-dose activation, negative = inhibition, hits mostly activators. hit rate 2.8% among 320,000. AID 485297, 2010; also: % of control where 0% means no effect; nearly all actives have a fitted effect of over 60% in size
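Cells were plated at 1500 per well in reduced-serum medium with 10% FBS and left 2 h. Compound in DMSO was then added for 24 h at 37 °C. Reporter signal was read by luminescence after 10 min with luciferase detection reagent.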
ELG1 genotoxic: qHTS screen for small molecules that induce genotoxicity in human embryonic kidney (HEK293T) cells expressing luciferase-tagged ELG1; hit rate 1.3% among 330,000; HEK293T ELG1-luciferase reporter, luminescence, 16 h; Potency, µM (top dose mostly 46 µM), without a hit: at the highest dose activity change, positive = activation, hits mostly activators; also: % of control where 0% means no effect; nearly all actives have a fitted effect of over 60% in size
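Step 1: seed 2,000 HEK293T ELG1-luciferase cells per well. Step 2: add compound or DMSO, incubate 16 hr at 37 °C. Step 3: ONE-Glo, 30 min at room temperature, read luminescence.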
NPC1 prom act: qHTS Assay for NPC1 Promoter Activators | Huh7 NPC1 promoter luciferase reporter, 24 h | Potency, µM (doses to about 9.22 µM), without a hit: at the highest dose activation, actives largely listed as activators | hit rate 2.4% among 320,000 | AID 485313, 2010; also: % of control where 0% means no effect; nearly all actives have a fitted effect of over 60% in size
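Luminescence read-out of NPC1 promoter-driven luciferase in stably transfected Huh7 cells; compounds delivered in DMSO and left 24 h at 37C, 5% CO2, qHTS titration format.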
SMN2 splice enh: qHTS Assay for Enhancers of SMN2 Splice Variant Expression; hit rate 2.8% among 210,000; HEK293 SMN2-luciferase splicing reporter, luminescence, 30-36 h; Potency, µM (series often up to 46.1 µM), for the others: at the highest dose activity change, positive = activation, most hits filed as activators; also: % of control where 0% means no effect; nearly all actives have a fitted effect of over 55% in size
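HEK293 cells carry an SMN2 […]–luciferase reporter in which exon 7 inclusion puts luciferase in frame. Cells were plated 10-12 h before compound addition, then incubated 30-36 h at 37C. ONE-Glo luminescence was read; sodium butyrate at 4.5 mM final served as control.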
* hit, by the source's call; ? = inconclusive; . = no result shown; [ ] = remark or other dose. Calls follow the shape of the dose curve; as a rule, active = well fitted curve in the direction sought with a large enough effect; inconclusive = small, poorly fitted or top-dose-only effect, or another doubt; inactive = no such curve, though single readings can be large; an effect the other way counts as inactive or inconclusive. Potency is read from the fitted curve at half-maximal effect.

SMILES | FLuc counter | Rab9 prom act | ELG1 genotoxic | NPC1 prom act | SMN2 splice enh
CC(=O)N1CCC(C(=O)N2CCN(S(=O)(=O)c3cccs3)CC2)CC1 | 2.2% | 3.3% | 0.4% | -0.7% | .
NC(=O)c1ccccc1NC(=O)C1CCCN(c2ncnc3onc(-c4ccc(F)cc4)c23)C1 (stereo not given) | -13.8% | . | . | . | .
Cc1ccc2oc(-c3ccco3)nc2c1 | 4.78µM* | ? | ? | ? | 18.2%
COc1ccc(NC(=O)O/N=C/c2ccncc2)cc1 | ? | 17.4% | 14.4% | 16.2% | -7.8%
O=C(c1cnn(-c2nc3ccccc3s2)c1)c1ccccc1O | 3.01µM* | ? | ? | 3.55µM* | 51.2%
O=C(c1cnn(-c2ccccc2)c1)c1cc(Br)ccc1O | 6.2% | 1.4% | 0.8% | -1.7% | .
COc1ccccc1-n1cc(C(=O)NCC(=O)N2CCN(c3ccccn3)CC2)c2ccccc2c1=O | 3.38µM* | 17.2% | 12.1% | 16.1% | .
CCc1cc2c(cc3c(=O)n(CC(=O)NC4CCCCC4)ncn32)s1 | -2.1% | . | . | . | 7.0%
O=C(Nc1ccccc1)O/N=C/c1ccc(F)cc1 | 2.39µM* | 0.794µM* | ? | 0.631µM* | .
CCOc1ccc(-c2nc(CSCC(=O)N3CCN(C(=O)c4ccco4)CC3)c(C)o2)cc1 | 19µM* | 21.2% | -0.6% | 29.9% | -25.9%
N/C(=N\OC(=O)CCCOc1ccc(Cl)cc1Cl)c1ccccn1 | -18.5% | 0.1% | 2.2% | -8.1% | -2.9%
Clc1ccc(OCCSc2ncccn2)c(Br)c1 | 2.13µM* | 0.708µM* | 2.06µM* | 1.41µM* | 12.6µM*
CCN(C(=O)COC(=O)c1cn(-c2ccccc2)nc1-c1ccccc1)C1CCS(=O)(=O)C1 (stereo not given) | 23.9µM* | -0.8% | 4.8% | -3.4% | 10.5%
NC(=O)COC(=O)C12CC3CC(CC(O)(C3)C1)C2 | 0.0% | 4.1% | 1.4% | -7.6% | 6.9%
CCC1CN(C(=O)Nc2cccc(OC)c2)c2ccccc2O1 (stereo not given) | -7.0% | . | . | . | .
Cc1cccc(C(=O)Nc2ccccc2C(=O)OCc2cc(=O)n3nc(C4CC4)sc3n2)c1 | -4.6% | . | . | . | .
O=C(OCC(=O)N1CCN(C(=O)c2ccco2)CC1)c1ccccc1C(=O)c1ccccc1 | -0.5% | -4.1% | -1.7% | -2.1% | -7.8%
CCOc1ccc(/C=C/C(=O)c2ccccc2)cc1 | 0.151µM* | 0.794µM* | ? | 1.12µM* | .
CCc1ccc(NC(=O)C2C3/C=C\CCCCC32)cc1 (stereo not given) | ? | 3.16µM* | ? | 4.47µM* | 11.2µM*
CC(=O)/C(N=Nc1ccc(C(=O)O)cc1)=C(\C)O | 0.3% | -0.6% | 11.9% | -3.7% | .
CCC(=O)c1ccc(/C=C/c2nc3ccccc3n2C)o1 | 3.38µM* | 0.316µM* | -2.9% | 0.501µM* | 3.16µM*
O=C(Nc1cccc(-c2cn3cccnc3n2)c1)c1cc(Br)ccc1Cl | -4.2% | . | . | . | .
COc1ccc2c(c1-c1c3c(cc(Br)c1OC)CCCC3)CCCC2 | . | . | . | . | 7.7%
CCOC(=O)c1cccc(NC(=O)CN2C(=O)c3ccccc3Sc3ncccc32)c1 | 5.1% | . | . | . | .
CC(C)CC(=O)Nc1ccc(-c2nc3ccccc3c(=O)[nH]2)cc1 | 2.39µM* | 0.891µM* | 6.51µM* | 1.12µM* | 3.16µM*
SMILES | FLuc counter | Rab9 prom act | ELG1 genotoxic | NPC1 prom act | SMN2 splice enh
COC(=O)c1cn[nH]c1NC(=S)Nc1ccc(Cl)c(Cl)c1 | 0.426µM* | 0.355µM* | 0.411µM* | 0.631µM* | 10µM*
COc1cc(OC)c(NC(=O)c2c(N3CCCC3=O)c3cc(C)ccc3n2C)cc1Cl | 6.9% | . | . | . | .
O=C(Nc1c(Cl)cccc1Cl)c1cc(-c2ccco2)on1 | ? | 0.0% | 15.2% | -2.3% | .
Cc1ccc(Nc2nc(CSc3n[nH]c(N)n3)cs2)cc1 | 1.35µM* | 2.24µM* | ? | 1.12µM* | .
C=Cc1ccc(C=C)cc1 | . | . | . | . | -9.4%
O=C(CSc1nc2c(oc3ccccc32)c(=O)[nH]1)Nc1cccc(Cl)c1 | 1.2µM* | . | . | . | 20µM*
COc1ccc(C(=O)Nc2cccc(N(C)S(C)(=O)=O)c2)cc1OC | 16.9µM* | ? | 16.4µM* | ? | 12.6µM*
CC(Cc1cccnc1)NC(=O)c1cc(COc2ccc(F)cc2Cl)on1 (stereo not given) | 13.5µM* | 9.3% | -1.8% | -13.2% | .
COc1cc2c(cc1OC)[C@H](C)N(CC1C(=O)O[C@@H]3C[C@@]4(C)CCC[C@H](C)[C@@]45OC5[C@H]13)CC2 (stereo not given in full) | . | . | . | . | 1.7%
COc1cccc(-c2nc(CS(=O)(=O)c3ccccc3)no2)c1 | 12µM* | 3.16µM* | ? | 2.82µM* | 11.2µM*
Cc1cccc(C)c1OCc1cc(C(=O)N2CC3C[C@@H]4CC2C[C@H](C3)C4)no1 | ? | 1.58µM* | 1.7% | 2µM* | .
COc1ccc(CNc2nc3ccccc3s2)cc1OC | 23.9µM* | ? | ? | ? | .
CCCCc1cc2c(cn1)=C(OC(=O)C1CCCC1)C(C)(OC(=O)CC)C(=O)C=2 (stereo not given) | . | . | . | . | -2.0%[9.22 µM]
COc1ccc(NC(=O)c2cccc(C(=O)Nc3ccc(OC)cc3)n2)cc1 | 5.36µM* | -2.2% | 16.0% | 2.2% | -5.7%
Cc1ccc(N2C(=O)c3n[nH]c(C)c3C2c2ccccc2Cl)cc1 (stereo not given) | -14.6% | . | . | . | 10.6%
Cc1cc(OCc2nc(-c3ccc(NC(=O)c4cccnc4)cc3)no2)ccc1Cl | -2.7% | -11.2% | -4.4% | -0.5% | -4.5%
Cc1cc(C)cc(NC(=O)c2cc(S(=O)(=O)N3CCc4ccccc43)cn2C)c1 | -6.4% | . | . | . | .
COc1cccc(/C=N/NC(=O)N/N=C/c2cccc(OC)c2O)c1O | 4.26µM* | -2.9% | -7.5% | -2.2% | .
O=C(N/N=C/c1ccccn1)c1cccs1 | 19µM* | 7.3% | ? | 5.5% | -44.9%
COc1ccc(CCNC(=O)Nc2ccc3c(c2)OCO3)cc1OC | -13.7% | 0.3% | 0.7% | 2.2% | .
Cc1ccc(/C(N)=N/OC(=O)C23CC4CC(CC(C4)C2)C3)cc1 | 9.53µM* | ? | 3.8% | 23.5% | -14.9%
Cc1ccc(NC(=O)CC(C)S(=O)(=O)c2ccc3c(c2)NC(=O)CO3)c(C)c1 (stereo not given) | -2.1% | . | . | . | .
Cc1cccc(N2NC(=O)/C(=C/c3ccc(-c4ccc(Cl)c(C(=O)O)c4)o3)C2=O)c1 | 23.9µM* | 0.9% | 2.1% | 1.0% | -25.8%
COc1cccc(-c2cc(C(=O)N/N=C/c3ccco3)c3ccccc3n2)c1 | 3.38µM* | 1.2% | 1.2% | -0.5% | .
Cc1ccc(C(=O)/C=C/c2ccc3ncccc3c2)cc1 | 3.79µM* | 12.7% | ? | 12.6% | .
COc1ccc2c(c1)CCC/C2=N/OC(=O)c1ccccc1OC | 13.5µM* | 0.6% | -1.7% | -5.8% | -16.6%
Oc1cc2c(cc1O)[C@@H](c1ccccc1)CNCC2 | 4.78µM* | -3.2% | -2.4% | -0.3% | -29.5%
O=C(CSc1nnc(NC(=O)c2ccco2)s1)NCc1ccc2c(c1)OCO2 | ? | -8.0% | -1.9% | -5.5% | 9.8%
